PMC5540273 (PLoS ONE, 2017)
Where two headings read alike, the source gives them in different places.

Assays:
CSK = conditions: concentration: 1 μM, replicates: in singlicate; n = 1
CSNK1A1L = conditions: concentration: 1 μM, replicates: in singlicate; n = 1
CSNK1A1 = conditions: concentration: 1 μM, replicates: in singlicate; n = 1
CSNK1D = conditions: concentration: 1 μM, replicates: in singlicate; n = 1
CSNK1E = conditions: concentration: 1 μM, replicates: in singlicate; n = 1
CSNK1G1 = conditions: concentration: 1 μM, replicates: in singlicate; n = 1
CSNK1G2 = conditions: concentration: 1 μM, replicates: in singlicate; n = 1
CSNK1G3 = conditions: concentration: 1 μM, replicates: in singlicate; n = 1
CSNK2A1 = conditions: n = 1
CSNK2A2 = conditions: n = 1
[1] = concentration: 1 μM, replicates: in singlicate
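Note: KINOMEscan kinase panel screen.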

| SMILES | %Inh (CSK) | %Inh (CSNK1A1L) | %Inh (CSNK1A1) | %Inh (CSNK1D) | %Inh (CSNK1E) | %Inh (CSNK1G1) | %Inh (CSNK1G2) | %Inh (CSNK1G3) | %Inh (CSNK2A1; [1]) | %Inh (CSNK2A2; [1]) | %Inh (CSNK2A1; 1 µM) | %Inh (CSNK2A2; 1 µM) |
| --- | --- | --- | --- | --- | --- | --- | --- | --- | --- | --- | --- | --- |
| CS(=O)(=O)CCNCc1nc(-c2ccc3ncnc(Nc4ccc5c(cnn5Cc5ccccc5)c4)c3c2)cs1.Cl.Cl [GW569716] | 0% | 0% | 0% | 2% | 21% | 1% | 0% | 3% | 0% | 37% | – | – |
| COc1ccc(Nc2nccc(NCCNC(=O)Nc3cc(C)ccc3C)n2)cc1 [GSK1379899] | 0% | 1% | 0% | 4% | 22% | 0% | 0% | 15% | 1% | 0% | – | – |
| COc1nccc(-c2c(-c3ccc(F)cc3)ncn2CCCN2CCOCC2)n1 [SB-282852] | 0% | 45% | 44% | 31% | 29% | 0% | 0% | 53% | 0% | 9% | – | – |
| CNCc1ccc2nc(NC(=O)c3ccc(C(C)(C)C)cc3)cn2c1 | 0% | 0% | 2% | 11% | 3% | 9% | 0% | 87% | 42% | 4% | – | – |
| COc1cccc(NC(=O)Nc2ccc(C)c(-c3ccc(C(=O)Nc4ccncc4)cc3)c2)c1 [GSK1398474] | 0% | 0% | 0% | 31% | 42% | 8% | 25% | 34% | 0% | 10% | – | – |
| Cn1cncc1-c1cc2c(Nc3ccc(OCc4ccccc4)cc3)ncnc2cn1 [GW281179] | 4% | 4% | 0% | 19% | 24% | 9% | 0% | 24% | 0% | 9% | – | – |
| Cl.Cl.Cl.N#Cc1ccc(CCNc2nccc(-c3cccc(CN4CCNCC4)c3)n2)cc1 [GSK2137462] | 15% | 2% | 0% | 23% | 55% | 13% | 0% | 14% | 20% | 30% | – | – |
| CC[C@@H]1CO[C@H](C(=O)Nc2ccccc2)CN1c1cc(-c2ccc3c(N)n[nH]c3c2)nc(NC)n1 [GSK2376236] | 0% | 4% | 0% | 39% | 42% | 7% | 31% | 39% | 12% | 10% | – | – |
| CC(=O)c1c(C)c2cnc(Nc3ccn(C)n3)nc2n(C2CCCC2)c1=O | 1% | 0% | 3% | 0% | 0% | 0% | 0% | 16% | 56% | 50% | – | – |
| COc1ccc(Nc2nccc(N3CCC(NC(=O)c4cc5ccccc5s4)C3)n2)cc1 (stereo not shown) [GSK1379738] | 2% | 2% | 0% | 9% | 34% | 0% | 0% | 17% | 5% | 0% | – | – |
| COc1cc2ncnc(Nc3cccc(Br)c3)c2cc1OC.Cl [GI230329] | 0% | 10% | 0% | 0% | 31% | 12% | 0% | 26% | 8% | 0% | – | – |
| O=C(Nc1n[nH]c2nc(-c3cccs3)c(Br)cc12)C1CC1 [SB-735297] | 12% | 6% | 0% | 0% | 0% | 0% | 0% | 17% | 26% | 51% | – | – |
| Cc1ccc(NC(=O)Nc2ccccc2F)cc1-c1ccc(C(=O)Nc2ccncc2)cc1 [GSK1398477] | 0% | 20% | 0% | 12% | 16% | 18% | 32% | 28% | 19% | 18% | – | – |
| COc1ccc(Nc2nccc(-c3ccc(NC(=O)c4cc5cc(F)ccc5[nH]4)cc3)n2)cc1 [GSK1229496] | 0% | 0% | 0% | 0% | 21% | 0% | 0% | 17% | 0% | 0% | – | – |
| Cc1c(Cn2c(C)c(C)n3c(=O)cc(N4CCOCC4)nc23)cccc1C(F)(F)F [GSK2328680] | 0% | 10% | 0% | 24% | 20% | 0% | 0% | 21% | 2% | 5% | – | – |
| NS(=O)(=O)c1cccc(N/C=C2\C(=O)Nc3ccc(S(=O)(=O)Cc4c(Cl)cccc4Cl)cc32)c1 [GSK398099] | 0% | 11% | 0% | 12% | 18% | 12% | 0% | 28% | 0% | 19% | – | – |
| Cc1ccc(NC(=O)Nc2ccc(Cl)cc2)cc1-c1ccc(C(=O)Nc2ccncc2)cc1 [GSK1398472] | 0% | 1% | 0% | 6% | 26% | 2% | 7% | 36% | 0% | 0% | – | – |

| SMILES | %Inh (CSK) | %Inh (CSNK1A1L) | %Inh (CSNK1A1) | %Inh (CSNK1D) | %Inh (CSNK1E) | %Inh (CSNK1G1) | %Inh (CSNK1G2) | %Inh (CSNK1G3) | %Inh (CSNK2A1; [1]) | %Inh (CSNK2A2; [1]) | %Inh (CSNK2A1; 1 µM) | %Inh (CSNK2A2; 1 µM) |
| --- | --- | --- | --- | --- | --- | --- | --- | --- | --- | --- | --- | --- |
| Cc1nccc(-c2c(-c3ccc(F)cc3)ncn2CCCN2CCOCC2)n1.Cl [SB-282975] | 0% | 21% | 51% | 95.6% | 88% | 4% | 6% | 2% | 1% | 9% | – | – |
| Cn1cncc1C(=O)NC1CCN(c2ccnc(Nc3ccc(F)cc3)n2)C1 (stereo not shown) [GSK1379717] | 9% | 0% | 0% | 0% | 0% | 0% | 0% | 17% | 0% | 0% | – | – |
| COC(=O)c1cccc(NC(=O)NC2CCN(c3ccnc(Nc4ccc(F)cc4)n3)C2)c1 (stereo not shown) [GSK1379725] | 0% | 3% | 0% | 21% | 7% | 0% | 0% | 9% | 0% | 0% | – | – |
| Fc1ccc(-c2nc3n(c2-c2ccncc2)CCS3)cc1 [GI98581] | 0% | 30% | 84% | 95.3% | 98.2% | 14% | 17% | 32% | 10% | 6% | – | – |
| O=c1cc(N2CCOCC2)nc2n(Cc3cccc(Cl)c3Cl)c3ccccc3n12 [GSK2299009] | 21% | 11% | 0% | 19% | 41% | 8% | 0% | 17% | 11% | 31% | – | – |
| Cc1ccc(NC(=O)Nc2ccc(Cl)c(C(F)(F)F)c2)cc1-c1ccc(C(=O)Nc2ccncc2)cc1 [GSK1398470] | 0% | 9% | 22% | 7% | 7% | 11% | 24% | 21% | 21% | 0% | – | – |
| c1ccc(-c2ccnc3[nH]ccc23)cc1 [SB-693578] | 0% | 20% | 0% | 1% | 42% | 90.3% | 0% | 5% | 0% | 0% | – | – |
| COc1ccc(CSc2nnc(-c3ccc4c(c3)CCO4)o2)cc1 | 0% | 3% | 0% | 0% | 0% | 0% | 0% | 0% | 0% | 0% | – | – |
| COC(=O)C(Cc1ccccc1)NC(=O)NC1CCN(c2ccnc(Nc3ccc(F)cc3)n2)C1 (stereo not shown) [GSK1379714] | 0% | 2% | 5% | 7% | 7% | 0% | 13% | 11% | 0% | 14% | – | – |
| CS(=O)(=O)Cc1ccc(Nc2nccc(-c3c(-c4cccc(NC(=O)C5CCCCC5)c4)nn4ncccc34)n2)cc1 [GSK350559] | 10% | 0% | 7% | 0% | 20% | 2% | 5% | 4% | – | – | 17% | 1% |
| Cc1ccc(NC(=O)Nc2ccccc2)cc1-c1ccc(C(=O)Nc2ccncc2)cc1 [GSK1398471] | 2% | 0% | 0% | 13% | 24% | 11% | 13% | 29% | 6% | 7% | – | – |
| COc1ccc2cc(-c3nc(-c4ccccc4C(C)C)[nH]c3-c3ccncc3)ccc2c1 [SB-660566] | 0% | 20% | 0% | 22% | 34% | 10% | 0% | 0% | 0% | 2% | – | – |
| COc1ccc(Nc2nccc(N3CCC(NC(=O)C(C)c4ccc(Cl)cc4)CC3)n2)cc1 (stereo not shown) [GSK1379812] | 0% | 0% | 0% | 18% | 35% | 7% | 0% | 19% | 0% | 21% | – | – |
| COc1ccc(-c2coc3ccc(-c4nnc(C)o4)cc23)cc1 | 0% | 0% | 0% | 0% | 0% | 4% | 1% | 0% | 0% | 15% | – | – |
| O=C(Nc1n[nH]c2cc(-c3ccsc3)ccc12)C1CC1 [SB-732932] | 0% | 17% | 0% | 0% | 0% | 24% | 0% | 0% | 29% | 52% | – | – |
| CCn1c(-c2ccccc2)nc2cnccc21 [SB-733416] | 0% | 11% | 0% | 2% | 24% | 0% | 0% | 11% | 0% | 1% | – | – |
| Cc1cnc(N)c(/C=C/c2cncc(C(=O)NCCc3ccc(Cl)cc3Cl)c2)c1.Cl [GSK190937] | 0% | 0% | 0% | 34% | 20% | 24% | 2% | 3% | 0% | 0% | – | – |
